Results filed as inconclusive are left out. The source made the active and inactive calls. Unless noted, cut-off not given; nearly all actives show AC50 up to about 26 µM.
Experiments:
[1] = growth inhibition of DIPG glioma cells, dose response, cell-based, SU-DIPG-XVII, MIPE5.0, CellTiter-Glo, qHTS (AID 1347060); details: SU-DIPG-XVII viability, CellTiter-Glo ATP luminescence;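 on AC50: cells exposed to compound for 48 hours before viability readout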
[2] = growth inhibition of DIPG glioma cells, dose response, cell-based, JHH-DIPG-1, MIPE4.0, CellTiter-Glo, qHTS (AID 1347062; cut-off not given, nearly all actives have AC50 up to about 27 µM;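 on AC50: cells exposed to compound for two days before readout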); details: JHH-DIPG-1 viability, CellTiter-Glo ATP luminescence
[3] = growth inhibition of DIPG glioma cells, dose response, cell-based, SU-DIPG-IV, MIPE4.0, CellTiter-Glo, qHTS (AID 1347063; cut-off not given, nearly all actives have AC50 up to about 30 µM;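 further: compound exposure lasted 48 hours before the viability readout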); details: SU-DIPG-IV viability, CellTiter-Glo ATP luminescence
[4] = growth inhibition of DIPG glioma cells, dose response, cell-based, SU-DIPG-XIII, MIPE5.0, CellTiter-Glo, qHTS (AID 1347064; cut-off not given, nearly all actives have AC50 up to about 23 µM;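 on AC50: cells exposed to compound for 48 hours before the viability read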); details: SU-DIPG-XIII viability, CellTiter-Glo ATP luminescence
[5] = viability loss in pontine glioma line – cell-based, SU-DIPG-XXV, MIPE5.0, CellTiter-Glo, qHTS, dose response (AID 1347065); details: CellTiter-Glo ATP luminescence;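 further: cells exposed to compound for 48 hours before ATP readout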
[6] = SU-DIPG-VI glioma cell viability, MIPE4.0 library, CellTiter-Glo luminescence, qHTS (AID 1347066; cut-off not given, nearly all actives have AC50 up to about 30 µM;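 further: cells exposed to compound for 48 hours before readout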); details: CellTiter-Glo ATP luminescence
[7] = JHH-DIPG-1 glioma cell viability, MIPE5.0 library, CellTiter-Glo luminescence, qHTS (AID 1347067); details: JHH-DIPG-1 glioma viability, CellTiter-Glo ATP luminescence;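 further: cells exposed to compound for 48 hours before readout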
[8] = SU-DIPG-XXV glioma cell viability, MIPE5.0 library, qHTS (AID 1347068; cut-off not given, nearly all actives have IC50 up to about 30 µM;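 on IC50: cells exposed to compound for 48 hours before viability readout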)
[9] = sensitizers of A549 cells to miR-34 induction, primary screen, imaging, A549 dox-inducible miR-34, nuclei and caspase counts (AID 1347080;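 active means compounds whose cell count with miR-34 switched on is under 0.7 times the count with it off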); details: A549 miR-34 inducible, Hoechst nuclei count, 48 h
[10] = survival rescue of mitochondrial mutant cells in low glucose, primary screen, MELAS cybrids, Rieske KO mouse fibroblasts, CellTiter-Glo (AID 1508586;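 active means mean z-score across replicates of 1.96 or higher in either the MELAS or the Rieske mutant cell line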;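 further: z relative to plate mean and SD of compound and empty wells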)
[11] = growth inhibition of DIPG glioma cells, dose response, cell-based, SU-DIPG-XIII, MIPE4.0, CellTiter-Glo, qHTS (AID 1347061; cut-off not given, nearly all actives have AC50 up to about 37 µM;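 further: cells exposed to compound for 48 hours before readout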); details: SU-DIPG-XIII viability, CellTiter-Glo ATP luminescence
[12] = modifiers of HSF1 nuclear foci, imaging, Selleck Cancer Library (AID 1347162; in the data active means plate-normalised HSF1 focus index below about 0.46); details: human cells, at 10 µM; SSMD: measured here: HSF1 foci SSMD mean; cell count: measured here: cell number; plate-normalised HSF1 focus index: stronger effect = lower value
[13] = ovarian cancer cell viability with rucaparib, profiling panel, oncology-focused library, rucaparib conditional (AID 1508598;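 active means normalized viability below 100% at a tested concentration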); details: patient-derived ovarian cancer cells, CellTiter-Glo viability, 144 h, stronger effect = lower value
[14] = stronger effect = lower value, cell number ratio, induced over uninduced
[15] = measured here: relative caspase fold change +Dox/-Dox
[16] = measured here: total cells with miR-34 induction, stronger effect = lower value
[17] = measured here: total cells without miR-34 induction
[18] = MELAS cybrid survival, CellTiter-Glo 48 h, stronger effect = higher value
[19] = Rieske KO mouse fibroblast survival, CellTiter-Glo 72 h

Cc1cc(CN2CCN(c3c(Br)cnc4nc(-c5ccc(N6CCN(C)CC6)cc5)[nH]c34)CC2)no1
0.921: fold change [9, 15]
3400: cell count [9, 16]
active: AC50 [1] 1.66 µM | AC50 [2] 7.43 µM | AC50 [3] 5.26 µM | AC50 [4] 3.32 µM | AC50 [5] 1.05 µM | AC50 [6] 14.8 µM | AC50 [7] 2.63 µM | IC50 [8] 8.33 µM
-0.677: z-score [10, 19]
inactive: fold change [9, 14] 1.05 | z-score [10, 18] -0.545
3250: cell count [9, 17]

CCc1cnn2c(NCc3ccc[n+]([O-])c3)cc(N3CCCC[C@H]3CCO)nc12
active: AC50 [1] 0.0372 µM | AC50 [2] 0.0235 µM | AC50 [3] 0.0187 µM | AC50 [4] 0.0372 µM | AC50 [5] 0.0295 µM | AC50 [7] 0.0417 µM
inactive: outcome [6]

CC(/C=C1\SC(=S)N(CC(=O)O)C1=O)=C\c1ccccc1
inactive: outcome [1] | outcome [2] | outcome [3] | outcome [4] | outcome [5] | outcome [6] | outcome [7]

Cc1ccc(Nc2cc(-c3cccc(N4C(=O)c5ccccc5C4=O)c3)ncn2)cc1NS(C)(=O)=O
inactive: outcome [2]
active: AC50 [1] 20.9 µM | AC50 [3] 18.7 µM

C=C1C(=O)OC2/C=C(/C)CC/C=C(/C)CCC12 (configuration not stated)
active: AC50 [1] 20.9 µM | AC50 [5] 18.6 µM | AC50 [7] 16.6 µM
inactive: outcome [11]

C=CC(=O)Nc1ccc2ncnc(Nc3ccc(OCc4cccc(F)c4)c(Cl)c3)c2c1
inactive: fold change [9, 14] 0.764 | z-score [10, 18] -0.263
0.764: z-score [10, 19]
active: AC50 [1] 5.25 µM | AC50 [2] 23.5 µM | AC50 [3] 1.32 µM | AC50 [4] 11.8 µM | AC50 [5] 6.61 µM | AC50 [6] 4.69 µM | AC50 [7] 8.33 µM | IC50 [8] 14.8 µM
2.08: fold change [9, 15]
5610: cell count [9, 17]
4290: cell count [9, 16]

CC1(COc2ccc3c(c2)ncn3-c2ccc3cccc(N4CCC(N)CC4)c3n2)COC1
7140: cell count [12]
1400: cell count [9, 17]
1330: cell count [9, 16]
-3.35: z-score [10, 19]
1.21: fold change [9, 15]
inactive: fold change [9, 14] 0.944 | plate-normalised HSF1 focus index [12] 0.92 | z-score [10, 18] 0.899 | viability ([13]; at 0.000305 µM, OCI-C5x cells, with rucaparib 10 µM, 100% = cells with rucaparib alone) 110% | viability ([13]; at 0.000305 µM, OCI-C5x cells, without rucaparib) 122% | viability ([13]; at 0.000305 µM, OCI-P5x cells, with rucaparib 20 µM, 100% = cells with rucaparib alone) 122% | viability ([13]; at 0.000305 µM, OCI-P5x cells, without rucaparib) 113% | viability ([13]; at 0.00122 µM, OCI-C5x cells, with rucaparib 10 µM, 100% = cells with rucaparib alone) 115% | viability ([13]; at 0.00122 µM, OCI-C5x cells, without rucaparib) 125% | viability ([13]; at 0.00122 µM, OCI-P5x cells, with rucaparib 20 µM, 100% = cells with rucaparib alone) 119% | viability ([13]; at 0.00122 µM, OCI-P5x cells, without rucaparib) 120% | viability ([13]; at 0.00488 µM, OCI-C5x cells, with rucaparib 10 µM, 100% = cells with rucaparib alone) 111% | viability ([13]; at 0.00488 µM, OCI-C5x cells, without rucaparib) 121% | viability ([13]; at 0.00488 µM, OCI-P5x cells, with rucaparib 20 µM, 100% = cells with rucaparib alone) 120% | viability ([13]; at 0.00488 µM, OCI-P5x cells, without rucaparib) 117% | viability ([13]; at 0.0195 µM, OCI-C5x cells, with rucaparib 10 µM, 100% = cells with rucaparib alone) 115% | viability ([13]; at 0.0195 µM, OCI-C5x cells, without rucaparib) 127% | viability ([13]; at 0.0195 µM, OCI-P5x cells, with rucaparib 20 µM, 100% = cells with rucaparib alone) 119% | viability ([13]; at 0.0195 µM, OCI-P5x cells, without rucaparib) 127% | viability ([13]; at 0.0781 µM, OCI-C5x cells, with rucaparib 10 µM, 100% = cells with rucaparib alone) 119% | viability ([13]; at 0.0781 µM, OCI-C5x cells, without rucaparib) 130% | viability ([13]; at 0.0781 µM, OCI-P5x cells, with rucaparib 20 µM, 100% = cells with rucaparib alone) 131% | viability ([13]; at 0.0781 µM, OCI-P5x cells, without rucaparib) 120% | viability ([13]; at 0.313 µM, OCI-C5x cells, with rucaparib 10 µM, 100% = cells with rucaparib alone) 116% | viability ([13]; at 0.313 µM, OCI-C5x cells, without rucaparib) 137% | viability ([13]; at 0.313 µM, OCI-P5x cells, with rucaparib 20 µM, 100% = cells with rucaparib alone) 129% | viability ([13]; at 0.313 µM, OCI-P5x cells, without rucaparib) 123% | viability ([13]; at 1.25 µM, OCI-C5x cells, with rucaparib 10 µM, 100% = cells with rucaparib alone) 102% | viability ([13]; at 1.25 µM, OCI-C5x cells, without rucaparib) 131% | viability ([13]; at 1.25 µM, OCI-P5x cells, with rucaparib 20 µM, 100% = cells with rucaparib alone) 142% | viability ([13]; at 1.25 µM, OCI-P5x cells, without rucaparib) 119%
-2.3: SSMD [12]
active: AC50 [1] 9.34 µM | AC50 [2] 0.332 µM | AC50 [3] 1.18 µM | AC50 [4] 10.5 µM | AC50 [5] 8.33 µM | AC50 [6] 23.5 µM | AC50 [7] 13.2 µM | IC50 [8] 26.3 µM | viability ([13]; at 5 µM, OCI-C5x cells, with rucaparib 10 µM, 100% = cells with rucaparib alone) 77.3% | viability ([13]; at 5 µM, OCI-C5x cells, without rucaparib) 77.6% | viability ([13]; at 5 µM, OCI-P5x cells, with rucaparib 20 µM, 100% = cells with rucaparib alone) 4.5% | viability ([13]; at 5 µM, OCI-P5x cells, without rucaparib) 81.8%

CSc1cccc(Nc2ncc3cc(-c4c(Cl)cccc4Cl)c(=O)n(C)c3n2)c1
active: AC50 [1] 1.48 µM | AC50 [5] 1.05 µM | AC50 [7] 1.18 µM
inactive: outcome [11]

CC1=C(C(=O)Nc2cc3cn[nH]c3cc2F)C(c2ccc(Cl)cc2F)N=C(c2ccnc(Cl)c2)N1 (configuration not stated)
active: AC50 [1] 13.2 µM | AC50 [5] 5.9 µM | AC50 [7] 16.6 µM
inactive: outcome [11]

COC(=O)Nc1ccc(-c2nc(N3CCOCC3)c3cnn(C4CCN(Cc5cccnc5)CC4)c3n2)cc1
active: AC50 [1] 5.25 µM | AC50 [2] 6.62 µM | AC50 [3] 0.235 µM | AC50 [4] 6.61 µM | AC50 [5] 1.48 µM | AC50 [6] 14.8 µM | AC50 [7] 6.61 µM | IC50 [8] 13.2 µM

Cc1ccc(NC(=O)C2(c3ccc4c(c3)OC(F)(F)O4)CC2)nc1-c1cccc(C(=O)O)c1
8860: cell count [9, 17]
inactive: outcome [1] | outcome [4] | outcome [5] | outcome [7] | outcome [8] | fold change [9, 14] 0.92 | z-score [10, 18] -0.25
active: AC50 [2] 0.0833 µM | AC50 [3] 0.118 µM | AC50 [6] 1.18 µM
8150: cell count [9, 16]
-0.226: z-score [10, 19]
0.757: fold change [9, 15]

COc1cc(NC(=O)c2ccc(-c3ccc(Cl)cc3)o2)cc(OC)c1
0.756: fold change [9, 15]
0.568: z-score [10, 19]
11100: cell count [9, 17]
9550: cell count [9, 16]
inactive: outcome [1] | outcome [4] | outcome [5] | outcome [6] | outcome [7] | outcome [8] | fold change [9, 14] 0.861 | z-score [10, 18] -0.392
active: AC50 [2] 0.935 µM | AC50 [3] 6.62 µM

CC(C)(C)c1nc2c3cc[nH]c(=O)c3c3cc(F)ccc3c2[nH]1
inactive: outcome [11]
active: AC50 [1] 16.6 µM | AC50 [5] 1.48 µM

Cc1cnc(Nc2cccc(CN3CCOCC3)c2)nc1Nc1cccc(S(=O)(=O)NC(C)(C)C)c1
active: AC50 [1] 0.332 µM | AC50 [2] 7.43 µM | AC50 [3] 5.26 µM | AC50 [4] 2.95 µM | AC50 [5] 1.18 µM | AC50 [6] 14.8 µM | AC50 [7] 2.35 µM

CC(C)n1c(/C=C/[C@H](O)C[C@H](O)CC(=O)O)c(-c2ccc(F)cc2)c2ccccc21
1670: cell count [9, 16]
0.873: fold change [9, 15]
active: AC50 [1] 8.33 µM
0.0762: z-score [10, 19]
inactive: outcome [11] | outcome [6] | outcome [8] | fold change [9, 14] 1.07 | z-score [10, 18] -2.58
1560: cell count [9, 17]
